Screens (PubChem BioAssay)
Shown are actives, neighbours in structure and some others; about 22% of the full set was active somewhere.
CYP2C9 activ: activators of human CYP2C9; recombinant CYP2C9, luciferin-H conversion, luminescence; hits give high values; factor 1 = untreated enzyme, 0 = blocked; hit rate 1.4% among 96,000; activation factor at 5 µM;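 active means activation factor of 2 or more for CYP2C9 at a 5 µM dose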
CYP2C9 inh: inhibitors of human CYP2C9. P11712. CYP2C9 Supersomes, luciferin-H conversion, luminescence. inhibition, % at 5 µM. hit rate 20% among 96,000;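 active means blocking of liver enzyme CYP2C9 beyond about 50% at 5 µM, limit read from the data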
CYP2C19 inhib: inhibitors of human CYP2C19. P33261. CYP2C19 Supersomes, luciferin-H EGE luminescence, 30 min. inhibition, % at 5 µM. hit rate 21% among 96,000. AID 778;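 active means CYP2C19 inhibition above a set limit at 5 µM in the primary screen, cut at about 50% in these data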
Target sequence (P33261 whole entry, looked up): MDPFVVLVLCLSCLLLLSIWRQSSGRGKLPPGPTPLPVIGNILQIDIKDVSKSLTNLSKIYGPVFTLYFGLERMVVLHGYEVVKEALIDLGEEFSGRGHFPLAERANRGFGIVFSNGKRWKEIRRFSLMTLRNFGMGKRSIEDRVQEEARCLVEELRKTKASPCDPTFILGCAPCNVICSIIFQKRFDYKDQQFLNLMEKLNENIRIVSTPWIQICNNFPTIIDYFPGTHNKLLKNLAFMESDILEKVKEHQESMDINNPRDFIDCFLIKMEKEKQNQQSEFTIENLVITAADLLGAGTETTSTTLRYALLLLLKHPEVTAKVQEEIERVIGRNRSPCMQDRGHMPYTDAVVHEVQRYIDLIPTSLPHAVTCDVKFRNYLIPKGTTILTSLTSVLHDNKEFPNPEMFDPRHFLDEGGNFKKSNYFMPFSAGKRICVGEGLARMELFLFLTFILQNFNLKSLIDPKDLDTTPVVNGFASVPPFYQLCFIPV
CYP2C19 activ: cytochrome P450 2C19 (human) activation; 96,000 tested, under 10 active; AID 1025; activation factor at 5 µM; P33261; recombinant CYP2C19, luciferin-H EGE luminescence; hits give high values; 0 = fully inhibited enzyme, 1 = untreated enzyme;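 active means activation factor of at least 2 at 5 µM in the primary screen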
Measles CPE: protection of cells from measles virus; Measles virus-infected cells, CPE protection, absorbance; hit rate 1.5% among 140,000; protection (pct of control), % at 4 µM; in the data active means protection mostly above about 24%, no sharp cut-off; inactive means mostly below about 26%
Large screens that a line does not name were inactive.

Cc1ccnc(NC(=O)CCC(=O)N(CC(=O)NC2CCCCC2)c2ccc3c(c2)OCO3)c1	CYP2C9 inh 75 (no result: Measles CPE)
CCOC(=O)C1CCN(CCC(=O)Nc2cccc(Cl)c2)CC1	CYP2C9 inh 75.3, CYP2C19 inhib 52.5
COc1ccc(OC)c(NS(=O)(=O)c2ccc(Cl)nc2)c1	Measles CPE 32 (no result: CYP2C9 activ, CYP2C9 inh, CYP2C19 inhib, CYP2C19 activ)
Cc1ccccc1NC(=O)Cn1nc(-c2ccccc2)nc1-c1ccccc1	CYP2C9 inh 56
CCOC(=O)c1cc2cc(OC)ccc2nc1C	none (no result: CYP2C9 activ, CYP2C9 inh, CYP2C19 inhib, CYP2C19 activ)
CCOC(=O)c1ccc2cccc(C)n2c1=O	CYP2C9 inh 74.4, CYP2C19 inhib 87.5
COc1ccccc1NS(=O)(=O)c1ccc(Cl)cc1	CYP2C19 inhib 99.0
Cc1onc(-c2ccccc2)c1C(=O)Nc1sc2c(c1C#N)CCC(C)C2 (centres undefined)	CYP2C9 inh 92
COC(=O)CSc1nnc(-c2ccco2)n1Cc1ccco1	none
O=C(NCC1COc2ccccc2O1)C1CCC(CNc2c(N3CCCCC3)c(=O)c2=O)CC1 (centres undefined)	none
CCc1nnc2n1N=C(c1ccc(-c3cc(Cl)ccc3Cl)o1)CS2	none
Cc1ccc(C)c2[nH]c(=O)c(CN(CCN3CCOCC3)Cc3nnnn3CC3CCCO3)cc12 (centres undefined)	none
CC(C)C[C@H](NC(=O)OC(C)(C)C)c1n[nH]c(=S)n1N	none (no result: CYP2C9 activ, CYP2C9 inh, CYP2C19 inhib, CYP2C19 activ)
COc1ccc(C(c2nnnn2CC2CCCO2)N2CCN(c3ccc(F)cc3)CC2)cc1 (centres undefined)	CYP2C9 inh 78
Cc1cc(C)cc(N(CC(=O)NCCSc2ccccn2)S(=O)(=O)c2ccccc2)c1	CYP2C9 inh 64.2
COc1ccc(-c2csc(-c3cc4ccccc4oc3=N)n2)cc1	none (no result: CYP2C9 activ, CYP2C9 inh, CYP2C19 inhib, CYP2C19 activ)
O=C(NCCC1=CCCCC1)c1ccc(Cl)c(S(=O)(=O)Nc2ccccc2)c1	CYP2C9 inh 69
Cc1ccc(NCc2ccccc2OCc2ccccc2F)cc1	CYP2C19 inhib 57
C/C(=N\NC(=O)c1cccc(Cl)c1)C1C(=O)c2ccccc2C1=O	none (no result: CYP2C9 activ, CYP2C9 inh, CYP2C19 inhib, CYP2C19 activ)
COC(=O)c1ccc(NC(=O)Cc2ccc(C)cc2)cc1	none
COc1ccccc1CO/N=C/c1cccn1-c1nccc(N(C)C)c1C#N	CYP2C9 inh 91, CYP2C19 inhib 99
CCOC(=O)C(C(=O)OCC)C(C)(C)/C(C)=N\Nc1ccc([N+](=O)[O-])cc1[N+](=O)[O-]	none (no result: CYP2C9 activ, CYP2C9 inh, CYP2C19 inhib, CYP2C19 activ)
CN(C)S(=O)(=O)c1ccc(C(=O)N2CCN=C2SCc2cccnc2)cc1	none
O=C(O)c1sccc1SCc1ccc(Cl)cc1Cl	CYP2C9 inh 54
Cc1cc(C)cc(Nc2nc(-c3ccc(S(=O)(=O)N4CCCC4)cc3)cs2)c1	none (no result: CYP2C9 activ, CYP2C9 inh, CYP2C19 inhib, CYP2C19 activ)
O=C(CSc1nc2ccccc2s1)NCCOc1ccccc1	none (no result: CYP2C9 activ, CYP2C9 inh, CYP2C19 inhib, CYP2C19 activ)
Cc1ccc(OCc2nn3c(-c4n[nH]c5c4CCC5)nnc3s2)cc1	none (no result: Measles CPE)
c1ccc(Oc2cccc(NC3=NCCC3)c2)cc1	none
c1ccc2sc(SCc3ccc(-c4nnco4)cc3)nc2c1	CYP2C19 inhib 79
CNc1nc(CCN2C(=O)c3ccccc3C2=O)cs1	CYP2C19 inhib 82.3
Cc1ccc(S(=O)(=O)N2CCCCC2)cc1C(=O)Nc1ccc2cn[nH]c2c1	CYP2C9 inh 64
CC(C)c1nc(NCc2ccccc2)c(C#N)c2c1CCCC2	none
CC(=O)c1ccc(N2CCN(C(=O)C3CCN(S(=O)(=O)Cc4ccccc4)CC3)CC2)cc1	CYP2C9 inh 67
O=C(NCc1ccccn1)C1CCN(S(=O)(=O)c2cnc[nH]2)CC1	none
O=C1c2cccc3cccc(c23)C(=O)N1c1nncs1	none
Cc1cccc(C2Nc3ccccc3C(=O)N2CCc2ccccc2)n1 (centres undefined)	CYP2C9 inh 61, CYP2C19 inhib 61
COc1ccc(CNC(=O)C(c2ccncc2)N(C(=O)Cc2cccs2)c2cccc(C)c2)cc1 (centres undefined)	CYP2C19 inhib 70
COc1cccc2[nH]c3c(Cl)ncnc3c12	none (no result: CYP2C9 activ, CYP2C9 inh, CYP2C19 inhib, CYP2C19 activ)
O=C(CSc1ccc(Cl)cc1)c1ccco1	none
O=C(Nc1nc(-c2cccs2)cs1)c1ccc(S(=O)(=O)N2CCCC2)cc1	CYP2C9 inh 57
Cc1ccccc1C(=O)Nc1cccc(NC(=O)Cn2cnc3c(=O)n(C)c(=O)n(C)c32)c1	CYP2C9 inh 59
COCCn1c(SCC(=O)Nc2cc(C)cc(C)c2)nnc1C(C)C	CYP2C19 inhib 60.7
Cc1ccc2oc(=O)c3cnn(CC(=O)N4CCCc5ccccc54)c3c2c1	CYP2C9 inh 55
O=C(C=C1CCN(c2ncc(C(F)(F)F)cc2Cl)CC1)NNC(=O)Nc1ccc(Cl)cc1	none
Cc1ccc(-n2c(C)c3c(C)nnc(C)c3c2C)cc1	CYP2C19 inhib 58 (no result: Measles CPE)
CSCC[C@H](NC(=O)OC(C)(C)C)c1nnc(SCC(=O)Nc2c(C)cccc2C)o1	CYP2C9 inh 58
CC(=C/c1ccc(C(C)C)cc1)/C=N/NC(=O)c1ccncc1	none (no result: CYP2C9 activ, CYP2C9 inh, CYP2C19 inhib, CYP2C19 activ)
O=C(CCN1CCN(Cc2ccccc2)CC1)Nc1cccc(Cl)c1	CYP2C9 inh 54.1
O=C(Nc1ccc(F)cc1F)c1ccc(-n2cncn2)nc1	CYP2C9 inh 76, CYP2C19 inhib 100
O=C(Cn1cnc2c(nnn2Cc2ccc(F)cc2)c1=O)N1CCCc2ccccc21	none (no result: CYP2C9 activ, CYP2C9 inh, CYP2C19 inhib, CYP2C19 activ)
CC1CCC/C(=N\NC(=S)NCc2ccccc2)C1 (centres undefined)	CYP2C9 inh 85, CYP2C19 inhib 82
NC(=O)C1CCN(CCC(=O)Nc2ccc3c(c2)CCC3)CC1	none (no result: CYP2C9 activ, CYP2C9 inh, CYP2C19 inhib, CYP2C19 activ)
CCNS(=O)(=O)c1ccc(NS(C)(=O)=O)cc1	none
O=C(c1cc2ccccc2[nH]1)N1CCOCC1	none (no result: CYP2C9 activ, CYP2C9 inh, CYP2C19 inhib, CYP2C19 activ)
COCCOc1cc(-n2ccnc2SC)c(Cl)cc1Cl	CYP2C19 inhib 68
COC(=O)CSc1nnc(-c2cccnc2)n1-c1cc(OC)cc(OC)c1	none
COc1cccc(-c2nc(CS(=O)(=O)CC(=O)N3CCc4ccccc4C3)c(C)o2)c1	none
CCCNC(=O)C(Sc1ccccc1)c1ccccc1 (centres undefined)	none (no result: CYP2C9 activ, CYP2C9 inh, CYP2C19 inhib, CYP2C19 activ)
CC1CCN(CCCOc2ccc(OCc3ccccc3)cc2)CC1	none
O=C1c2ccccc2C(=O)N1CN(C(=O)COc1ccc(Cl)cc1Cl)c1cccc(F)c1	none (no result: CYP2C9 activ, CYP2C9 inh, CYP2C19 inhib, CYP2C19 activ)
Cn1nc(C(F)(F)F)c(/C=N/OC(=O)c2ccccc2Cl)c1SCc1ccccc1Cl	CYP2C9 inh 93, CYP2C19 inhib 68
Nc1cc(C(=O)OCC(=O)NCC2CCCO2)ccc1Cl (centres undefined)	CYP2C19 inhib 56
Cc1occc1-c1nnc(SCC(=O)N(C)C)o1	none
